# Laboratory results taken from PubChem BioAssay AID651814 (National Center for Advancing Translational Sciences (NCATS), 2012).
# Screen size: about 2,100 compounds; about 590 (28%) were called active. Roughly 42% stayed inconclusive and do not appear here. This is one part of the list. Unmarked numbers belong to inactive results. The call rests on the fitted dose curve; in most records, active means well fitted inhibition curve with a large enough effect; inconclusive means small, poorly fitted or top-dose-only effect; inactive means flat fitted curve, though single readings scatter.
# Target: DNA dC->dU-editing enzyme APOBEC-3F (Homo sapiens) (UniProt Q8IUX4)
# Sequence (Q8IUX4 whole entry, looked up): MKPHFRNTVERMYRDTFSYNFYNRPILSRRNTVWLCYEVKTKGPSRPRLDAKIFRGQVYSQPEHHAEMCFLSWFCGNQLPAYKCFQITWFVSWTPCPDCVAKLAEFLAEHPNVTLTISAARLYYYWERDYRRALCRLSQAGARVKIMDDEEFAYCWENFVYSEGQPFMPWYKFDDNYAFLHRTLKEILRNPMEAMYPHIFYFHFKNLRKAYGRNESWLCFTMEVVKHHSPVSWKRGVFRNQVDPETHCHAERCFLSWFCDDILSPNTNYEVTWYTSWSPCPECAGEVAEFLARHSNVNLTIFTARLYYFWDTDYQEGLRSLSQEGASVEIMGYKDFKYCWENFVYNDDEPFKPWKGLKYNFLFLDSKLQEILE
# Experiment: qHTS for inhibitors of Vif-A3F interactions: Cherry picks; further: nearly all actives have a fitted effect of over 70% in size;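 on max response: % of control where 0% means no effect; active compounds raise eYFP fluorescence by blocking Vif-driven A3F loss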
# Conditions: HeLa A3F-eYFP + Vif (tagged APOBEC3F with the HIV-1 protein that degrades it), eYFP fluorescence, 24 h
# From the text: The recent discovery and characterization of host restriction factors, which provide a potent defense to invading retroviruses, has provided new targets for antiviral drug development. APOBEC3G (A3G) and APOBEC3F (A3F) are potent cytidine deaminases that block HIV-1 replication; HIV-1 expresses the Vif protein, which counteracts A3G and A3F by binding to them and inducing their proteasomal degradation. The Vif-A3G and Vif-A3F interactions provide two potential targets for development of small molecules which can interfere with the ability of Vif to degrade A3G or A3F. […] To identify inhibitors that can interfere with Vif mediated degradation of A3G and A3F, we have developed Hela cell lines that stably express A3G or A3F tagged with eYFP at the C-terminal end (A3G-eYFP or A3F-eYFP, respectively) and Vif. In the absence of an inhibitor, Vif induces degradation of A3G-eYFP and A3F-eYFP, and the cells are not fluorescent. In the presence of an inhibitor, it is expected that Vif will be unable to degrade A3G-eYFP and/or A3F-eYFP, resulting in an increase in yellow fluorescence. In this assay, Vif A3F was screened against the cherry picks ordered from the MLSMR. NIH Chemical Genomics Center [NCGC] NIH Molecular Libraries Probe Centers Network [MLPCN] MLPCN Grant: MH093245 Assay Submitter (PI): Vinay Pathak, National Cancer Institute
# A3F-Vif cells were harvested from T225 flask and resuspended in phenol free OPTI-MEM medium with 5% FBS. Then 5 uL of 140,000 cells/mL resuspended cells was dispensed into each well of low base Aurora COC 1,536-well plates (black walled, clear bottom) using a Multidrop Combi dispenser. After overnight culture at 37 deg C with 5% CO2, a total of 23 nL of compounds at 5 selected concentrations from the NPC or positive control (2 mM stock of MG132) in DMSO was transferred to each well of the assay plate using a pintool (Kalypsys, San Diego, CA), and the plates were further incubated at 37 deg C with 5% CO2 for 24 hours. After that, the plates were measured on Acumen Explorer (TTP Lab Tech). The fluorescence was detected by 488 nm/Ex and […].
# Potency means the concentration at half of the fitted maximal effect.
SMILES,max response,Potency
O=C(N=c1ccn(-c2nc3ccccc3nc2NS(=O)(=O)c2ccc(Cl)cc2)cc1)c1cccs1,–,13 µM (active)
Cc1ccc(O)c(NC(=O)c2cc(-c3ccccc3O)no2)c1,–,18.4 µM (active)
O=C(NC(=S)N1CCN(c2ccccn2)CC1)c1ccccc1,0.282%,–
Cc1nc(C)c(C(=O)OCC(=O)Nc2ccccc2SCC#N)s1,–,15.8 µM (active)
CCOC(=O)c1cc2n(c1N)-c1ccccc1C2=O,-16.6%,–
COc1ccc(/C=C(/C(=O)c2cccs2)N2C=CC=CC2=C(C#N)C#N)cc1,-25.3%,–
Cc1nc(NC(=O)/C=C/c2ccco2)sc1C,-21.9%,–
COc1cc(/C=C2/SC(=S)N(Cc3ccccc3)C2=O)cc(Cl)c1O,–,4.44 µM (active)
COc1cc(C(=O)NCCOc2cc(C)cc(C)c2)c(Br)c(OC)c1OC,-22.9%,–
CCn1c2ccccc2c2cc(NC(=O)CNCc3ccccc3OC)ccc21,-24.7%,–
O=C(C[n+]1cccc2cc(Cl)ccc21)c1ccc2ccccc2c1,–,18.4 µM (active)
CCOC(=O)c1c(C)oc2ccc(N(C(=O)c3ccncc3)S(=O)(=O)c3ccc(Br)cc3)cc12,-14.4%,–
COc1ccc(C(=O)Nc2cccc(/C=C/c3nc4ccccc4c(=O)[nH]3)c2)cc1,–,12.5 µM (active)
COC(=O)c1c(-c2ccccc2Cl)noc1/C=C/N(C)C,2.98%,–
CN(C)c1ccc(/C=C/c2ccnc3ccc(N)cc23)cc1,–,20.6 µM (active)
COc1ccc(-n2c(O)c(/C=N/NS(=O)(=O)c3ccc(C)c([N+](=O)[O-])c3)c3ccccc3c2=O)cc1OC,–,14.6 µM (active)
S=c1[nH]cnc2sc(-c3ccccc3)cc12,-2.16%,–
C[C@]12CCC[C@H](O1)c1c(cc3c(c1O)C(=O)c1c(O)cc(O)cc1C3=O)O2,–,14.6 µM (active)
Cc1ccccc1NCC(=O)N=Nc1c(O)[nH]c2ccc([N+](=O)[O-])cc12,-1.42%,–
CCOc1ccc2nc(NC(=O)c3nc(SC(C)C)ncc3Cl)sc2c1,-25.8%,–
CC1CCN(C(=O)C(C)Sc2nc(-c3ccccc3)cc(C(F)(F)F)n2)CC1 (configuration not stated),1.1%,–
C=C1C(=O)O[C@@H]2[C@H]1[C@@H](OC(=O)/C(C)=C/C)C/C(C)=C\C(=O)/C=C(\C)[C@@H]2O,-29.6%,–
CCOC(=O)c1ccc(N=Nc2c(C)c(C#N)c(O)[nH]c2=O)cc1,-0.299%,–

SMILES,max response,Potency
Cc1cc(-n2c(SCC(=O)Nc3ccc(Br)cc3)nc3n[nH]c(C)c3c2=N)ccc1Cl,-24.1%,–
COc1ccc(-c2cc(NC(C)=O)c3ncc(-c4cc(OC)c(OC)c(OC)c4)n3c2)cn1,–,4.98 µM (active)
CN(C)c1ccc(/C=C/c2nc3ccccc3c(=O)n2CCO)cc1,–,20.6 µM (active)
CCOC(=O)c1ccc(NC(=S)Nc2cccc(C)n2)cc1,-6.7%,–
Cc1cc(N(C)C)c(C)cc1/C=C/c1ccnc2ccccc12,–,18.4 µM (active)
Cc1ccc(C(=O)NCCn2c(N)c(C#N)c3nc4ccccc4nc32)cc1,–,23.1 µM (active)
CCOC(=O)c1ccc(/C=C2/C=C(c3ccccc3)N(c3ccc(Cl)c(C(=O)O)c3)C2=O)cc1,–,20.6 µM (active)
CN(C)c1ccc(/C=C2\C(=N)N3N=C(CC(=O)N4CCCCC4)SC3=NC2=O)cc1,–,16.4 µM (active)
Cc1sc2nc(SCC(=O)N3CCOCC3)[nH]c(=O)c2c1-c1ccccc1,-2.85%,–
N#CC(=Cc1ccccn1)c1nc(-c2ccc(Cl)cc2)cs1,–,15.8 µM (active)
CCCc1nc2c(C)cc(Br)cn2c1Cc1ccccc1,-22.2%,–
Cc1cc(/C=C2\NC(=S)N(C)C2=O)ccc1N1CCCC1,–,12.5 µM (active)
CC(=O)Nc1ccc(NC(=O)C/C(C)=N/NC(N)=S)cc1,0.646%,–
CCOC(=O)CSc1nc2c(c(=O)[nH]1)C(C)(CC)Cc1ccccc1-2 (configuration not stated),–,8.2 µM (active)
COc1cc(/C=C2\C(=N)N3N=C(S(C)(=O)=O)SC3=NC2=O)ccc1OC(=O)c1ccco1,3.53%,–
O=C(NCc1cccnc1)c1ccc([N+](=O)[O-])o1,-20.4%,–
O=C1S/C(=C/c2ccc(N3CCOCC3)o2)C(=O)N1Cc1c(F)cccc1Cl,–,2.5 µM (active)
O=C(Cc1cc2ccccc2o1)NCc1ccc(F)cc1,-14%,–
COc1ccccc1-c1c(C#N)c(N)nc2c1CCc1ccccc1-2,-14.7%,–
COc1ccc(N/C=C/C(=O)c2sc(-c3ccccc3)nc2C)cc1,-17.8%,–
CCOc1ccc(Br)cc1C(=O)Nc1ccc(C(=O)NCC(C)C)cc1,-8.08%,–
COc1ccc(OC)c(CNc2nc3ccc(C)cc3n3nnnc23)c1,-21.9%,–
O=C(NCc1ccccc1)c1cccc2c1C(=O)c1ccc(/C=C/c3ccccc3)cc1S2(=O)=O,–,16.4 µM (active)

SMILES,max response,Potency
COc1ccccc1-c1noc(-c2ccc(NCc3ccco3)c([N+](=O)[O-])c2)n1,–,14.6 µM (active)
COC(=O)C1C2CC3c4[nH]c5cc(OC)ccc5c4CCN3CC2CC(OC2CCCCO2)C1OC (configuration not stated),-12.1%,–
O=[N+]([O-])c1ccccc1S(=O)(=O)Nc1ccc(-c2ccc(N3CCOCC3)nn2)cc1,-8.95%,–
O=S(=O)(Nc1nc2n(n1)C(c1ccccc1)C=C(c1ccc(Cl)cc1)N2)c1ccccc1 (configuration not stated),-9.71%,–
CC(/C=C/c1ccc(N(C)C)cc1)=N\N=C(/N)SC1CC(=O)N(c2ccc(C(=O)O)cc2)C1=O (configuration not stated),-20.3%,–
Nc1ccc(/C=C/c2cc(Cl)nc3ccccc23)cc1,–,18.4 µM (active)
Cc1cc(/C=C/c2ccnc3ccccc23)ccc1N,–,14.6 µM (active)
COc1cc(OC)cc(C(=O)Nc2ccccc2C(=O)NC2CC2)c1,-22.6%,–
CC(=O)c1sc2nc(-c3cccs3)cc(C(F)(F)F)c2c1N,–,7.31 µM (active)
Cc1ccc2nc3sc(C(=O)N4CCCc5ccccc54)c(N)c3cc2c1,–,14 µM (active)
COc1cccc(NC(=O)Nc2nc(-c3ccc(OC)c(OC)c3)cs2)c1,-25.2%,–
CC[n+]1ccc(/C=C/c2c[nH]c3ccccc23)cc1,–,9.2 µM (active)
Cc1ccc(/C=N/NC(=O)c2nc3nc(C)cc(C)n3n2)cc1,1.02%,–
CC(C)CC(=O)NC(=S)N(Cc1ccccc1)Cc1ccccc1,-4.2%,–
O=c1c(Cl)c2oc3ccccc3nc-2c2ccccc12,–,18.4 µM (active)
CCOC(=O)/C=c1\s/c(=C\c2c(OC)ccc3ccccc23)c(=O)n1CC(=O)NCC1CCCO1 (configuration not stated),–,14.6 µM (active)
CC1=CC(C)(C)NC(=S)N1c1ccc2ccccc2c1,1.72%,–
CCOC(=O)C1=C(Cc2ccc(Cl)cc2)C(=O)c2ccccc2C1=O,–,16.4 µM (active)
COc1ccc(NC(=O)CN2C(=O)C3(SCC(=O)N3c3ccccc3)c3ccccc32)cc1Cl (configuration not stated),-11.4%,–
COc1cccc(CNCCSc2nnnn2C)c1OCc1ccc(F)cc1,-0.625%,–
Cc1c(C)n(Cc2ccccc2)c2ccc(C(=O)NCc3ccco3)cc12,-24.7%,–
CC(C)OC(=O)c1c2c(n3ccccc13)C(=O)c1ccccc1C2=O,–,4.61 µM (active)
Cn1cc(/C=C/c2ccc3ccccc3n2)c2ccccc21,–,20.6 µM (active)

SMILES,max response,Potency
COc1ccc(/C=C2\C(=O)NC(=S)N2C(=O)c2ccc(F)cc2)cc1,–,13 µM (active)
O=C(/C=C/c1ccccc1)Nc1ncn[nH]1,-21.2%,–
Cc1ccc2nc(C)c(C(=O)NN=C3CCCCCC3)n2c1,-15.2%,–
Cc1ccc(N2C(=O)CS/C2=C(\C(Cl)=C(Cl)Cl)[N+](=O)[O-])cc1,2.65%,–
Cc1ccc(NC(=O)/C=C/c2ccc([N+](=O)[O-])s2)c(C)c1,–,5.17 µM (active)
Cc1ccc(Nc2nc(Cl)c(C=O)s2)cc1Cl,–,23.1 µM (active)
C=C(C(=O)c1ccccc1)C(C)C(=C)C(=O)c1ccccc1,–,12.5 µM (active)
CCOc1cc([N+](=O)[O-])cc2c1C(=O)Nc1ccccc1O2,-12%,–
CC1(C(=O)Nc2ccc3c(c2)OCO3)Cc2c(-c3ccccc3)ccnc2O1 (configuration not stated),-25.3%,–
O=C(N/N=C/c1ccc([N+](=O)[O-])o1)c1cn2ccc3ccccc3c2n1,-11.2%,–
Cc1cc2ccccn2c1C(=O)c1ccc([N+](=O)[O-])o1,–,11.6 µM (active)
N#CC(C#N)=C1C=C2C=C(N3CCOCC3)CCC2CC1 (configuration not stated),0.0461%,–
Cc1[nH]c2ccccc2c1/C=C/c1cc[n+](C)cc1,–,1.58 µM (active)
COc1ccc(NC(=O)/C(C#N)=C/C=C/c2ccco2)cc1,-30%,–
O=C1c2ccccc2-c2onc3c(N4CCN(C5CCCCC5)CC4)cc(NCCO)c1c23,–,3.66 µM (active)
COc1ccc(-c2cnc3c(NC=O)cc(-c4ccoc4)cn23)cc1OC,–,11.2 µM (active)
O=[N+]([O-])c1ccc(N/N=C/c2sc(N3CCOCC3)nc2-c2ccccc2)c(S(=O)(=O)Nc2ccccc2Cl)c1,–,9.2 µM (active)
N#C/C(=C\c1ccc(N2CCCCC2)o1)C(N)=O,–,15.8 µM (active)
N#C/C(=C\c1cccc(O)c1)c1nc2ccccc2o1,–,3.53 µM (active)
COc1cc(/C=C/c2ccnc3ccccc23)ccc1N(C)C,–,9.2 µM (active)
CN(C)c1ccc(/C=C2\SC(N3CCCCC3)=NC2=O)cc1,–,16.4 µM (active)
NC(=O)C1CCN(c2nc3ccccc3nc2NS(=O)(=O)c2ccc(Br)cc2)CC1,-0.959%,–
COc1cccc(NC(=O)c2oc3ccc(S(=O)(=O)N4CCC5(CC4)OCCO5)cc3c2C)c1,-28.1%,–
